Compounds with a hit are over-represented: about 18% of the library has one in this group of screens.
CtBP-E1A inh – qHTS Assay for Inhibitors of the CtBP/E1A Interaction; activity change, % (test concentration not listed); AlphaScreen GST-E1A/His-CtBP binding, 1536-well; stronger effect = lower value; hit rate 0.49% among 340,000; in the data active = activity change below about -65%; inconclusive = mostly about -30% to -63%
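Homogeneous bead-based format: GST-tagged E1A captured on glutathione donor beads, His-tagged CtBP on nickel acceptor beads; compounds precede bead addition by 2 h at 37 °C.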
IL-1B inflam inh – qHTS for Inhibitors of Inflammasome Signaling: IL-1-beta AlphaLISA Primary Screen; THP-1 LPS/ATP IL-1B secretion, AlphaLISA, 16 h; stronger effect = lower value; activity change, % at 57.5 µM; hit rate 4.7% among 360,000; AID 743279, 2014; in the data active = activity change below about -50%; inconclusive = mostly about -30% to -49%
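THP-1 cells pretreated 1 hr with compounds (up to 57.5 uM final), then stimulated with LPS (250 ng/mL final) plus ATP (1.25 mM final); secreted IL-1B measured by AlphaLISA after 16 hr, decreased signal indicating inhibition.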
TDP1 block – qHTS Assay for Inhibitors of Tyrosyl-DNA Phosphodiesterase (TDP1); Tyrosyl-DNA phosphodiesterase 1 (Homo sapiens), Q9NUW8; recombinant TDP1, AlphaScreen DNA substrate cleavage; Potency, µM (top dose mostly 130 µM), for the others: at the highest dose activity change, negative = inhibition, most hits filed as inhibitors; hit rate 0.28% among 350,000; also: potency is read from the fitted curve at half-maximal effect; nearly all actives have a fitted effect of over 40% in size
Target sequence (Q9NUW8 whole entry, looked up): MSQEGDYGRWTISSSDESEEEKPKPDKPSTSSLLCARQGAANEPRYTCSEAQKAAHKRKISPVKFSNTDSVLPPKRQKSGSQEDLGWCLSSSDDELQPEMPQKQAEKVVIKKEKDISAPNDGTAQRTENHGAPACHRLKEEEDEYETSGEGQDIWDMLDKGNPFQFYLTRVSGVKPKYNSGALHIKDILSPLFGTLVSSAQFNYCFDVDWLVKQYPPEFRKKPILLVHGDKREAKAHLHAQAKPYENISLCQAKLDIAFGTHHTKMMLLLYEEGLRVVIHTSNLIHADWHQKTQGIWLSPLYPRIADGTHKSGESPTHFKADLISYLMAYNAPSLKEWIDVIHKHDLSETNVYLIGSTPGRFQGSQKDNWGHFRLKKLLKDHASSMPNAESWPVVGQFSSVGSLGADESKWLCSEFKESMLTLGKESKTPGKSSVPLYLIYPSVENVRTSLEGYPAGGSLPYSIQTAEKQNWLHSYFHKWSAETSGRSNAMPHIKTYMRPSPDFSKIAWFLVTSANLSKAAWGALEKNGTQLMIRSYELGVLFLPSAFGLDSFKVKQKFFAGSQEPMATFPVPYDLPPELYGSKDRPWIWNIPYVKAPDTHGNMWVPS
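Enzyme-compound mixtures sat 15 min at room temperature, followed by a 5 min reaction with 15 nM final substrate and 10 min with AlphaScreen beads. Recombinant human Tdp1 was used at 1 nM final.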
TDP1 cell noCPT – qHTS for Inhibitors of human tyrosyl-DNA phosphodiesterase 1 (TDP1): qHTS in cells in absence of CPT | hit rate 15% among 420,000 | DT40 Tdp1-/- hTDP1 cells, no CPT, ATP luminescence, 48 h | Potency, µM (series often up to 46.2 µM), inactives show at the top dose activity change, negative = growth inhibition, actives largely listed as inhibitors; also: potency is read from the fitted curve at half-maximal effect; nearly all actives have a fitted effect of over 55% in size
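A cellular qHTS used chicken DT40 cells lacking endogenous Tdp1 but carrying stably transfected human TDP1. Compounds were applied without camptothecin, and cell growth kinetics were judged by ATP-dependent luminescence after ≥48 hr.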
Six1-Eya2 inh – qHTS Assay for Inhibitors of the Six1/Eya2 Interaction. Homeobox protein SIX1 (Homo sapiens) + Protein phosphatase EYA2 (Homo sapiens), …. hit rate 0.56% among 360,000. AlphaScreen GST-Six1/His-Eya2 binding, biochemical; stronger effect = lower value. activity change, % (concentration not given with the values); in the data active = activity change below about -65%; inconclusive = mostly about -30% to -63%
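GST-Six1 + His-Eya2 (5X stock: 250/500 nM); Tris pH 8.0, 300 mM NaCl, 0.05% BSA, 0.02% Tween 20; GSH donor/Ni acceptor beads; 1 h 37 °C dark; AlphaScreen readout.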
DT40 TDP1 CPT – qHTS for Inhibitors of human tyrosyl-DNA phosphodiesterase 1 (TDP1): qHTS in cells in presence of CPT; chicken DT40 Tdp1-/-;hTDP1 cells + 20 nM CPT, ATP luminescence, 48 h; Potency, µM (doses to about 46.2 µM), without a hit: at the highest dose activity change, negative = growth inhibition, hits mostly inhibitors; hit rate 12% among 420,000; also: potency is read from the fitted curve at half-maximal effect; nearly all actives have a fitted effect of over 55% in size
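Cell growth measured by CellTiter-Glo luminescence after a minimum 48 h, 37 C compound exposure with 20 nM CPT in Tdp1-knockout DT40 cells stably expressing hTDP1, seeded 400/well; qHTS titration format.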
An asterisk follows results filed as active. Unless noted, calls follow the shape of the dose curve; as a rule, active = well fitted curve in the direction sought with a large enough effect; inconclusive = small, poorly fitted or top-dose-only effect, or another doubt; inactive = no such curve, though single readings can be large; an effect the other way counts as inactive or inconclusive. % is scaled to controls: 0 for no effect and ±100 for the full control effect.

Results for O=C(CCn1c(=O)oc2ccccc21)NCc1ccco1 ?
CtBP-E1A inh: 8; IL-1B inflam inh: -18; TDP1 cell noCPT: 14%; Six1-Eya2 inh: -1; DT40 TDP1 CPT: 2%

How did COc1ccccc1N1C(=O)c2ccccc2NC1c1ccncc1 (configuration not stated) do in these assays?
CtBP-E1A inh: 2; IL-1B inflam inh: 28; TDP1 block: 2%; TDP1 cell noCPT: 2%; Six1-Eya2 inh: 5; DT40 TDP1 CPT: -9%

Results for Cc1c(O)ccc(/C(Cc2ccc3ccccc3n2)=N\O)c1O ?
CtBP-E1A inh: -7; IL-1B inflam inh: -67*; TDP1 block: 6%; TDP1 cell noCPT: 21µM*; Six1-Eya2 inh: -8; DT40 TDP1 CPT: 21µM*

How did CCc1ccc(-c2nc(CN3CCC(C(=O)NCc4ccccc4OC)CC3)c(C)o2)cc1 do in these assays?
CtBP-E1A inh: -3; IL-1B inflam inh: inconclusive; TDP1 block: -2%; TDP1 cell noCPT: inconclusive; Six1-Eya2 inh: -13; DT40 TDP1 CPT: 18µM*

How did O=C(CNC(=O)c1ccc(Cl)cc1)OC(C(=O)Nc1cc(C(F)(F)F)ccc1Cl)c1ccccc1 (configuration not stated) do in these assays?
TDP1 block: -1%

Results for CCCCN(C(C)=O)c1ccc2c(c1)C1CC2CCN1C(=O)OCc1ccccc1 (configuration not stated) ?
CtBP-E1A inh: -1; IL-1B inflam inh: 6; TDP1 cell noCPT: 3.7µM*; Six1-Eya2 inh: -1; DT40 TDP1 CPT: 2.1µM*

How did COc1ccc(/C=C/C(=O)c2ccc([N+](=O)[O-])o2)cc1OC do in these assays?
CtBP-E1A inh: 2; IL-1B inflam inh: -102*; TDP1 cell noCPT: 1.2µM*; Six1-Eya2 inh: -1; DT40 TDP1 CPT: 0.58µM*

Results for COc1ccc(C(=O)c2cnc3cc4c(cc3c2C)OCO4)cc1 ?
CtBP-E1A inh: -4; IL-1B inflam inh: -56*; TDP1 block: 4%; TDP1 cell noCPT: inconclusive; Six1-Eya2 inh: -1; DT40 TDP1 CPT: inconclusive

What do the screens show for `COc1ccc(-c2ccc3c(c2)C2CC3CCN2Cc2ccc(OC(F)(F)F)cc2)cc1` (configuration not stated)?
CtBP-E1A inh: -17; IL-1B inflam inh: 21; TDP1 cell noCPT: inconclusive; Six1-Eya2 inh: -20; DT40 TDP1 CPT: inconclusive

Results for Cc1nn(CCC(=O)Nc2ccc(Cl)cc2)c(C)c1S(=O)(=O)N1CCCCC1 ?
TDP1 block: 6%; TDP1 cell noCPT: 15µM*; DT40 TDP1 CPT: 21µM*

Results for CCOC(=O)NNc1nncc2ccccc12 ?
CtBP-E1A inh: -2; IL-1B inflam inh: 5; TDP1 block: 15%; TDP1 cell noCPT: -3%; Six1-Eya2 inh: 2; DT40 TDP1 CPT: -4%

Results for COc1ccc(CCNC(=O)Cn2c(=O)c3cccn3c3ccccc32)cc1OC ?
TDP1 block: 3%; TDP1 cell noCPT: 23µM*; DT40 TDP1 CPT: inconclusive

Results for NC(c1csc(Nc2ccccn2)n1)C1CCCCC1 (configuration not stated) ?
CtBP-E1A inh: -80*; IL-1B inflam inh: -68*; TDP1 cell noCPT: 16µM*; Six1-Eya2 inh: inconclusive; DT40 TDP1 CPT: 15µM*

What do the screens show for `Cc1cccc(NC(=O)CSCC(=O)Nc2cc(S(=O)(=O)N3CCOCC3)ccc2OC(C)C)c1`?
CtBP-E1A inh: 6; IL-1B inflam inh: 14; TDP1 block: -5%; TDP1 cell noCPT: inconclusive; Six1-Eya2 inh: -5; DT40 TDP1 CPT: 4%
